Measured values taken from PubChem BioAssay (NCI).
Compounds without any hit were thinned out: in the full panel of roughly 79,000, 15% have a hit. Active and inactive are the calls of the source. Cut-off read from the data, not from the text of the source: active = growth inhibition above about 70%; inactive = the rest.

Columns and labels:
[1] = NCI Yeast Anticancer Drug Screen. Data for the rad52 strain (AID 147);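 note: 0% = growth of vehicle-treated control cultures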; details: S. cerevisiae rad52 mutant growth inhibition, active compounds read high
How it was run: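 Inhibition of yeast growth, referenced to vehicle controls, was the measured output for a strain with defective DNA damage repair.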

[2] = NCI Yeast Anticancer Drug Screen. Data for the wt1 strain (AID 149);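 note: 0% = growth of vehicle-treated wt1 cultures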; details: S. cerevisiae wt1 strain (SPY 50644) growth inhibition, active compounds read high
How it was run: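 wt1 strain grown with compound or vehicle; inhibition taken from the growth difference.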

[3] = NCI Yeast Anticancer Drug Screen. Data for the rad50EPP+ strain (AID 151);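 note: 0% = growth of vehicle-treated control cultures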; details: S. cerevisiae rad50 mutant strain, active compounds read high
How it was run: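 Genetically defined yeast (rad50EPP+, DNA damage repair alteration) is grown with compound, and inhibition of growth is expressed relative to vehicle-treated controls.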

[4] = NCI Yeast Anticancer Drug Screen. Data for the rad50 strain (AID 155);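 note: 0% = growth of vehicle-only cultures of the same strain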; details: S. cerevisiae rad50 strain growth inhibition, active compounds read high
How it was run: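 DNA repair mutant yeast, compound exposure, growth read-out; inhibition is taken relative to vehicle.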

[5] = NCI Yeast Anticancer Drug Screen. Data for the mec2-1 strain (AID 157); details: S. cerevisiae mec2-1 strain, active compounds read high
How it was run: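 Each compound was tested on mec2-1 yeast, a strain altered in DNA damage repair or cell cycle control. Growth inhibition is reported relative to vehicle.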

[6] = NCI Yeast Anticancer Drug Screen. Data for the rad14 strain (AID 159);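 note: 0% = growth of vehicle-treated control cultures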; details: S. cerevisiae rad14 strain growth inhibition, active compounds read high
How it was run: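 DNA repair-defective yeast, compound-exposed; % growth inhibition derived by comparison with vehicle-treated controls.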

[7] = NCI Yeast Anticancer Drug Screen. Data for the sgs1 mgt1 strain (AID 161);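 note: 0% = growth of cultures given vehicle only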; details: S. cerevisiae sgs1 mgt1 strain, active compounds read high
How it was run: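 Read-out: growth inhibition vs vehicle controls. Cells: mutant yeast strain deficient in DNA damage repair.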

[8] = NCI Yeast Anticancer Drug Screen. Data for the cln2 rad14 strain (AID 165);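 note: 0% = growth equal to vehicle treated cultures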; details: S. cerevisiae cln2 rad14 strain, active compounds read high
How it was run: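 Test compounds were added to cln2 rad14 yeast cultures; inhibition of growth was then determined by comparison with vehicle treatment.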

[9] = NCI Yeast Anticancer Drug Screen. Data for the bub3 strain (AID 167); details: S. cerevisiae bub3 mutant strain, active compounds read high
How it was run: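 In this screen, a yeast mutant lacking normal mitotic checkpoint function is challenged with compound. Relative growth versus vehicle gives the inhibition value.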

[10] = NCI Yeast Anticancer Drug Screen. Data for the wt2 strain (AID 169);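 note: 0% = growth of vehicle-treated yeast cultures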; details: S. cerevisiae wt2 strain growth inhibition, active compounds read high
How it was run: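 The panel's yeast strains carry defined changes in DNA repair or cell cycle genes. Each strain is grown with compound, and growth loss is scored relative to vehicle.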

[11] = NCI Yeast Anticancer Drug Screen. Data for the mlh1 strain (AID 171);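 note: 0% = growth of vehicle-treated control cultures of the same strain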; details: S. cerevisiae mlh1 strain growth inhibition, active compounds read high
How it was run: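 Inhibition values reflect reduced yeast growth in the presence of compound, referenced to vehicle controls, using a strain chosen for its alteration in DNA repair or cell cycle control.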

[12] = NCI Yeast Anticancer Drug Screen. Data for the mlh1 rad18 strain (AID 175); details: S. cerevisiae mlh1 rad18 strain growth inhibition, active compounds read high
How it was run: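 Inhibition values reflect reduced growth of mutant yeast versus vehicle-treated controls following compound exposure; the mutations affect DNA damage repair.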

[13] = NCI Yeast Anticancer Drug Screen. Data for the rad18 strain (AID 177); details: S. cerevisiae rad18 mutant growth inhibition, active compounds read high
How it was run: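 Steps: expose repair-mutant yeast to compound; measure growth; express as inhibition relative to vehicle control.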

[14] = NCI Yeast Anticancer Drug Screen. Data for the CLN2oe strain (AID 163);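 note: 0% = growth of vehicle-only control cultures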; details: S. cerevisiae CLN2oe strain, active compounds read high
How it was run: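 First, the altered yeast strain was treated with each compound; second, its growth was measured; finally, inhibition was derived by comparison with vehicle controls.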

[15] = NCI Yeast Anticancer Drug Screen. Data for the sgs1 strain (AID 173);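 note: 0% = growth of vehicle-only control cultures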; details: S. cerevisiae sgs1 mutant, active compounds read high
How it was run: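 Vehicle-treated cultures served as reference for growth inhibition of a yeast strain altered in DNA damage repair or cell cycle control after compound exposure.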

[16] = at 5.0 µM (retest, dose inferred, filed as 0.5)
[17] = at 50.0 µM (retest, dose inferred, filed as 5.0)

Measured: growth inhibition

CNc1nc(C)nc2c1cnn2-c1ccc([N+](=O)[O-])cc1
active: [4]; [17] 76% | [4]; at 50.0 µM 79.2% | [4]; at 100.0 µM 88% | [7]; [17] 83% | [12]; [17] 91% | [13]; at 33.0 µM 89% | [13]; at 100.0 µM 92%
inactive: [1]; at 1.2 µM -1% | [1]; at 3.7 µM -6% | [1]; at 11.0 µM 10% | [1]; at 33.0 µM 26% | [1]; at 100.0 µM 41% | [2]; at 1.2 µM 3% | [2]; at 3.7 µM 1% | [2]; at 11.0 µM 13% | [2]; at 33.0 µM 12% | [2]; at 100.0 µM 15% | [3]; at 1.2 µM 11% | [3]; at 3.7 µM 17% | [3]; at 11.0 µM 42% | [3]; at 33.0 µM 63% | [3]; at 100.0 µM 69% | [4]; at 1.2 µM -2% | [4]; at 3.7 µM -5% | [4]; [16] 1% | [4]; at 11.0 µM 16% | [4]; at 33.0 µM 68% | [5]; at 1.2 µM 0% | [5]; at 3.7 µM 0% | [5]; [16] -2% | [5]; at 11.0 µM 2% | [5]; at 33.0 µM -1% | [5]; [17] 31% | [5]; at 50.0 µM -1.35% | [5]; at 100.0 µM -2% | [6]; at 1.2 µM 11% | [6]; at 3.7 µM 2% | [6]; at 11.0 µM 22% | [6]; at 33.0 µM 24% | [6]; at 100.0 µM 25% | [7]; [16] 2% | [7]; at 50.0 µM 69.7% | [8]; [16] -4% | [8]; [17] 30% | [8]; at 50.0 µM 2% | [9]; at 1.2 µM -5% | [9]; at 3.7 µM -2% | [9]; [16] -2% | [9]; at 11.0 µM -12% | [9]; at 33.0 µM -12% | [9]; [17] 2% | [9]; at 50.0 µM -13.3% | [9]; at 100.0 µM -14% | [10]; at 1.2 µM -4% | [10]; at 3.7 µM 9% | [10]; at 11.0 µM 13% | [10]; at 33.0 µM 24% | [10]; at 100.0 µM 16% | [11]; at 1.2 µM -5% | [11]; at 3.7 µM -1% | [11]; at 11.0 µM 0% | [11]; at 33.0 µM -1% | [11]; at 100.0 µM -1% | [12]; [16] -8% | [12]; at 50.0 µM 57.5% | [13]; at 1.2 µM -1% | [13]; at 3.7 µM 16% | [13]; at 11.0 µM 49%

O=[N+]([O-])c1cccc2nc3ccccc3c(NCCc3cccc[n+]3[O-])c12
active: [1]; at 11.0 µM 81% | [1]; at 33.0 µM 92% | [1]; at 100.0 µM 97% | [2]; at 100.0 µM 70% | [3]; at 11.0 µM 72% | [3]; at 33.0 µM 82% | [3]; at 100.0 µM 90% | [4]; [16] 70% | [4]; at 33.0 µM 88% | [4]; [17] 96% | [4]; at 50.0 µM 87.5% | [4]; at 100.0 µM 94% | [5]; at 33.0 µM 95% | [5]; [17] 98% | [5]; at 50.0 µM 83.2% | [5]; at 100.0 µM 98% | [7]; [16] 91% | [7]; [17] 97% | [7]; at 50.0 µM 91.8% | [14]; at 100.0 µM 86% | [8]; [16] 85% | [8]; [17] 99% | [8]; at 50.0 µM 95.2% | [9]; [17] 83% | [10]; at 100.0 µM 79% | [11]; at 100.0 µM 89% | [15]; at 3.7 µM 75% | [15]; at 11.0 µM 89% | [15]; at 33.0 µM 93% | [15]; at 100.0 µM 96% | [12]; [16] 88% | [12]; [17] 98% | [12]; at 50.0 µM 93.8% | [13]; at 1.2 µM 92% | [13]; at 3.7 µM 94% | [13]; at 11.0 µM 94% | [13]; at 33.0 µM 96% | [13]; at 100.0 µM 96%
inactive: [1]; at 1.2 µM 15% | [1]; at 3.7 µM 47% | [2]; at 1.2 µM 0% | [2]; at 3.7 µM 1% | [2]; at 11.0 µM 11% | [2]; at 33.0 µM 27% | [3]; at 1.2 µM 21% | [3]; at 3.7 µM 43% | [4]; at 1.2 µM 10% | [4]; at 3.7 µM 30% | [4]; at 11.0 µM 68% | [5]; at 1.2 µM 2% | [5]; at 3.7 µM 18% | [5]; [16] 25% | [5]; at 11.0 µM 62% | [14]; at 1.2 µM -11% | [14]; at 3.7 µM -12% | [14]; at 11.0 µM 6% | [14]; at 33.0 µM 35% | [9]; at 1.2 µM -12% | [9]; at 3.7 µM -13% | [9]; [16] 3% | [9]; at 11.0 µM -11% | [9]; at 33.0 µM 17% | [9]; at 50.0 µM 53.2% | [9]; at 100.0 µM 65% | [10]; at 1.2 µM 1% | [10]; at 3.7 µM 3% | [10]; at 11.0 µM 14% | [10]; at 33.0 µM 35% | [11]; at 1.2 µM 0% | [11]; at 3.7 µM 3% | [11]; at 11.0 µM 20% | [11]; at 33.0 µM 50% | [15]; at 1.2 µM 43%
